Results filed as inconclusive are left out. Where a call stands in place of a potency, no number is given. The source made the active and inactive calls. Unless noted, calls follow the shape of the dose curve; as a rule, active = well fitted curve in the direction sought with a large enough effect in the repeat runs; inconclusive = weak or mixed curves; inactive = no such curve, though single readings can be large; an effect the other way counts as inactive or inconclusive. Positions of bridges follow the written chain, without caps; N, C: chain ends. Non-standard residues stand in square brackets, D forms with d. Residues, ends and D or L forms follow the SMILES beside them. *: point of attachment. pGlu = O=C1CC[C@@H](C(=O)O)N1; X2 = CC[C@H](C)CCCCC(=O)*; Thz = O=C(O)[C@@H]1CSCN1; Dab = NCC[C@H](N)C(=O)O
How the values were obtained:
[1] = qHTS assay to identify aromatase inhibitors - cell viability counter screen (AID 743084);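 also: cells stimulated with testosterone during compound exposure; nearly all actives have a fitted effect of over 55% in size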; also: potency is read from the fitted curve at half-maximal effect
[2] = molecular target: Aryl hydrocarbon receptor (Homo sapiens) (UniProt P35869); assay: qHTS assay to identify small molecule that activate the aryl hydrocarbon receptor (AhR) signaling pathway (AID 743085);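 also: HG2L7.5c1 human HepG2 liver cells with stably integrated DRE-driven firefly reporter; series mostly up to about 70 µM; nearly all actives have a fitted effect of over 15% in size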
In short: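 A multiplexed format paired cell viability (CellTiter-Fluor fluorescence) with AhR-dependent luciferase output (ONE-Glo luminescence) in the same wells of HepG2 DRE-luc cells after 24 h compound exposure at 37C.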

[3] = qHTS assay to identify small molecule that activate the aryl hydrocarbon receptor (AhR) signaling pathway - cell viability counter screen (AID 743086); also: nearly all actives have a fitted effect of over 45% in size; also: potency is read from the fitted curve at half-maximal effect
In short: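 Cytotoxicity counter screen: CellTiter-Fluor signal (30 min, 37 C) in 4000 HepG2 cells/well carrying the DRE-luciferase reporter, following 24 h compound exposure at 37 C.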

[4] = molecular target: Peroxisome proliferator-activated receptor gamma (Homo sapiens) (UniProt P37231); assay: qHTS assay to identify small molecule agonists of the peroxisome proliferator-activated receptor gamma (PPARg) signaling pathway (AID 743094; active = well fitted activation curve with a large enough effect in the signal ratio in the repeat runs, not every such curve was filed as active; the % refers to the signal ratio)
In short: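 Stably transfected HEK293H cells (GeneBLAzer PPARg UAS-bla) were incubated with test substances for 17 h at 37C after a 5 h pre-incubation; beta-lactamase activity was then detected by FRET substrate fluorescence.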

[5] = qHTS assay to identify small molecule phospholipidosis (PLD) inducers (AID 1259344; active = well fitted curve in the direction sought with a large enough effect; an effect the other way counts as inactive or inconclusive)
In short: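 Fluorescent phospholipid staining (LipidTOX Red) measured by automated microscopy in fixed HepG2 cells after 24 h treatment; nuclei counterstained with Hoechst 33342; amiodarone as reference inducer.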

[6] = molecular target: Nuclear receptor subfamily 1 group I member 2 (Rattus norvegicus) (UniProt Q9R1A7); assay: Rat pregnane X receptor (rPXR) activation by small molecules, qHTS assay (AID 1346983); conditions: rPXR luciferase reporter cells, One-Glo luminescence, 24 h; max activation: hits give high values; also: nearly all actives have a fitted effect of over 20% in size
In short: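 Luminescent readout (One-Glo luciferase, 30 min room temperature) followed 24 hr compound treatment at 37 C of rPXR cells plated 2,000 per well and preincubated 5hr; qHTS format with compounds delivered in DMSO.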

[7] = molecular target: Nuclear receptor subfamily 1 group I member 2 (Homo sapiens) (UniProt O75469); assay: CYP3A4 induction through human pregnane X receptor (PXR) by small molecules, qHTS assay (AID 1346984); also: nearly all actives have a fitted effect of over 40% in size
In short: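 DPX-2 reporter cells; 24h cpd, 37C; Luciferin-IPA 3uM final x3h; One-Glo 30 min RT; lumi read.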

[8] = molecular target: Nuclear receptor subfamily 1 group I member 2 (Homo sapiens) (UniProt O75469); assay: Human pregnane X receptor (PXR) activation by small molecules, qHTS assay (AID 1346985); also: nearly all actives have a fitted effect of over 40% in size
In short: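 DPX-2 cells (HepG2 co-transfected with a PXR response element and a CYP3A4-promoter luciferase construct) were seeded at 2,000 per well, rested 5 hr at 37C, then exposed to DMSO-dissolved compounds for 24 hr. Activation was read as luciferase luminescence.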

Sequence of Nuclear receptor subfamily 1 group I member 2 (Rattus norvegicus) (Q9R1A7 whole entry, looked up): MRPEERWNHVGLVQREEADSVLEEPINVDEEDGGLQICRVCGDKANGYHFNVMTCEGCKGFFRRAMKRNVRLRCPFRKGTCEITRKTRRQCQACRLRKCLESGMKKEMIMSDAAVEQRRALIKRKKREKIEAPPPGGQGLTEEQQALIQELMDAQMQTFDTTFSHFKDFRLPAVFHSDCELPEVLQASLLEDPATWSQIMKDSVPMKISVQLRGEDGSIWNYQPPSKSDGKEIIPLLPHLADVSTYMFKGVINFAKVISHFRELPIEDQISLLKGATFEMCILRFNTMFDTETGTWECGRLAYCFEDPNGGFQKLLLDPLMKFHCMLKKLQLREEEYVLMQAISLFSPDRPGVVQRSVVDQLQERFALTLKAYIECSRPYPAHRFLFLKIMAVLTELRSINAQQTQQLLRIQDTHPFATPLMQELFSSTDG
Sequence of Peroxisome proliferator-activated receptor gamma (Homo sapiens) (P37231 whole entry, looked up): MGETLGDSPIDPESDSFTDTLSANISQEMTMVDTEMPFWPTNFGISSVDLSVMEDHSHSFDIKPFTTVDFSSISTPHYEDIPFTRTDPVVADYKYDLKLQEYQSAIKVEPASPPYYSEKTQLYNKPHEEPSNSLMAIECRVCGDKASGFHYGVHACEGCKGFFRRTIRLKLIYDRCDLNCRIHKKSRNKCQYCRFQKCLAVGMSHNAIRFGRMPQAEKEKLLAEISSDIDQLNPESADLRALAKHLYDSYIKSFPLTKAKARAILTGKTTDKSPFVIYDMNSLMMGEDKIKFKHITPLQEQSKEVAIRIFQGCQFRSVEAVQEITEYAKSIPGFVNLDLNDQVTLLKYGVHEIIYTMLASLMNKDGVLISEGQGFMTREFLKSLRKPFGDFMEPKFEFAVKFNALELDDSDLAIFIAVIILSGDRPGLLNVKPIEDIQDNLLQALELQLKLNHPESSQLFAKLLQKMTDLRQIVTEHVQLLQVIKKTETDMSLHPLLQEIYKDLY
Sequence of Aryl hydrocarbon receptor (Homo sapiens) (P35869 whole entry, looked up): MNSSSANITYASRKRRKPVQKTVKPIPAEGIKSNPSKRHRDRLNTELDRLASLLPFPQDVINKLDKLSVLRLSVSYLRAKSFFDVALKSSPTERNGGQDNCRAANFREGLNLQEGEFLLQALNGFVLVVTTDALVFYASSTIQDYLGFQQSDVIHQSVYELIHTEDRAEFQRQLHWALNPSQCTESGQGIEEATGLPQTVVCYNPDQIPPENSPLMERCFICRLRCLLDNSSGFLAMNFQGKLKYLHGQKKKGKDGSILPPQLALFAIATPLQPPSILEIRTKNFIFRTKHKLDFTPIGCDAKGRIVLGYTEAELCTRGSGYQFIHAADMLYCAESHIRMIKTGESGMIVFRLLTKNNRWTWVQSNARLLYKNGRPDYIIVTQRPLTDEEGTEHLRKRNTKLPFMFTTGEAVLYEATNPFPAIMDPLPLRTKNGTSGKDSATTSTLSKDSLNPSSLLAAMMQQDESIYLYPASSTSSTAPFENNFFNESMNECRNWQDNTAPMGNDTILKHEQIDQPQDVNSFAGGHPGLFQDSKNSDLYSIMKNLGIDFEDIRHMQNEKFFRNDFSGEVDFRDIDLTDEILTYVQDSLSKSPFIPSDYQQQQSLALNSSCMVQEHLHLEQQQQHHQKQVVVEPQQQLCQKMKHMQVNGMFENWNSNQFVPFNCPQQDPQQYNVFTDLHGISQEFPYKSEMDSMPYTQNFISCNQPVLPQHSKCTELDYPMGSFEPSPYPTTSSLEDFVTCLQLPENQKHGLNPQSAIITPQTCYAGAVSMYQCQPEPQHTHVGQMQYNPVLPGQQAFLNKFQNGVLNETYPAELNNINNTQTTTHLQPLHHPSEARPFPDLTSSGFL

Row | Structure (SMILES) | Potency [1] | Potency [2] | Potency [3] | Potency [4] | Potency [5] | max activation [6] | Potency [7] | Potency [8]
1 | S=C=Nc1ccc(N=C=S)cc1 | inactive | inactive | inactive | inactive | inactive | -1.24% (inactive) | inactive | inactive
2 | CC1=C(/C=C/C(C)=C/C=C/C(C)=C/C=C/C=C(C)/C=C/C=C(C)/C=C/C2=C(C)C(=O)CCC2(C)C)C(C)(C)CCC1=O | inactive | inactive | inactive | inactive | inactive | -3.2% (inactive) | inactive | inactive
3 | CCOC(=O)[C@@H](N)CS | inactive | inactive | inactive | inactive | inactive | -2.02% (inactive) | inactive | inactive
4 | CCN(CC)CCOC(=O)c1cccnc1 | inactive | inactive | inactive | inactive | inactive | -7.53% (inactive) | inactive | inactive
5 | CCCCCCCCCCCCCCCC(=O)OC[C@@H](O)[C@H]1OC[C@H](O)[C@H]1O | inactive | inactive | inactive | inactive | inactive | 2.9% (inactive) | inactive | inactive
6 | C[N@+]12CCCC[C@@H]1CCC(=C(c1cccs1)c1cccs1)C2 | inactive | inactive | inactive | inactive | inactive | -3.7% (inactive) | inactive | inactive
7 | CC(O)CN(C)C (stereo not drawn) | inactive | inactive | inactive | inactive | inactive | -0.0612% (inactive) | inactive | inactive
8 | CCCCCCCCCCCC(=O)N(CCO)CCO | inactive | inactive | inactive | inactive | inactive | -2.62% (inactive) | inactive | inactive
9 | Nc1nc2c(c(=O)[nH]1)N(C=O)C(CNc1ccc(C(=O)N[C@@H](CCC(=O)O)C(=O)O)cc1)CN2 (stereo partly drawn) | inactive | inactive | inactive | inactive | inactive | 3.43% (inactive) | inactive | inactive
10 | COC(=O)CC[C@H](N)C(=O)O | inactive | inactive | inactive | inactive | inactive | -5.81% (inactive) | inactive | inactive
11 | CC(O)[C@@H]1NC(=O)[C@H](Cc2ccccc2)NC(=O)[C@H](C(C)O)NC(=O)[C@H](CCCCN)NC(=O)[C@H](Cc2c[nH]c3ccccc23)NC(=O)[C@H](Cc2ccccc2)NC(=O)[C@H](Cc2ccccc2)NC(=O)[C@H](CC(N)=O)NC(=O)[C@H](CCCCN)NC(=O)[C@@H](NC(=O)CNC(=O)[C@H](C)N)CSSC[C@@H](C(=O)O)NC(=O)[C@H](CO)NC1=O (stereo partly drawn) | inactive | inactive | inactive | inactive | inactive | -3.53% (inactive) | inactive | inactive
12 | FCOC(C(F)(F)F)C(F)(F)F | inactive | inactive | inactive | inactive | inactive | -0.275% (inactive) | inactive | inactive
13 | O=C(O)c1ccc(NC(=O)[C@H](Cc2ccc(O)cc2)NC(=O)c2ccccc2)cc1 | inactive | inactive | inactive | inactive | inactive | 0.18% (inactive) | inactive | inactive
14 | CC(=O)Nc1ccc(OC(=O)c2ccccc2O)cc1 | inactive | inactive | inactive | inactive | inactive | -2.95% (inactive) | inactive | inactive
15 | O=C(O)CO.[NH2-].[NH2-].[Pt+2] | inactive | inactive | inactive | inactive | inactive | -2.14% (inactive) | inactive | inactive
16 | Cc1cc(-c2ccc(N=Nc3c(S(=O)(=O)O)cc4cc(S(=O)(=O)O)cc(N)c4c3O)c(C)c2)ccc1N=Nc1c(S(=O)(=O)O)cc2cc(S(=O)(=O)O)cc(N)c2c1O | 13.3 µM (active) | inactive | 15 µM (active) | inactive | inactive | -20.2% (inactive) | inactive | inactive
17 | CO[C@@]1(NC(=O)C2SC(=C(C(N)=O)C(=O)O)S2)C(=O)N2C(C(=O)O)=C(CSc3nnnn3C)CS[C@@H]21 (stereo partly drawn) | inactive | inactive | inactive | inactive | inactive | -1.7% (inactive) | inactive | inactive
18 | C[C@]12CC[C@@H]3c4ccc(OC(=O)c5ccccc5)cc4CC[C@H]3[C@@H]1CC[C@@H]2O | inactive | inactive | inactive | inactive | inactive | -1.5% (inactive) | inactive | inactive

Row | Structure (SMILES) | Potency [1] | Potency [2] | Potency [3] | Potency [4] | Potency [5] | max activation [6] | Potency [7] | Potency [8]
19 | COc1ccc(C[C@@H](C)NC[C@H](O)c2ccc(O)c(NC=O)c2)cc1 | inactive | inactive | inactive | inactive | inactive | -1.9% (inactive) | inactive | inactive
20 | C[C@H](CCCC(C)(C)O)[C@H]1CC[C@H]2[C@@H]3CC=C4C[C@@H](O)CC[C@]4(C)[C@H]3CC[C@]12C | inactive | inactive | inactive | inactive | inactive | -4.18% (inactive) | inactive | inactive
21 | O=C(CO)[C@@H](O)[C@H](O)[C@@H](O)C(=O)O | inactive | inactive | inactive | inactive | inactive | -2.1% (inactive) | inactive | inactive
22 | CC(C)C[C@H](NC(=O)[C@@H](Cc1c[nH]c2ccccc12)NC(=O)[C@H](Cc1ccc(O)cc1)NC(=O)[C@H](CO)NC(=O)[C@H](Cc1c[nH]c2ccccc12)NC(=O)[C@H](Cc1cnc[nH]1)NC(=O)[C@@H]1CCC(=O)N1)C(=O)N[C@@H](CCCN=C(N)N)C(=O)N1CCC[C@@H]1C(=O)NCC(N)=O | inactive | inactive | inactive | inactive | inactive | -2.6% (inactive) | inactive | inactive
23 | CS(=O)(=O)OCC(O)C(O)COS(C)(=O)=O (stereo not drawn) | inactive | inactive | inactive | inactive | inactive | -4.2% (inactive) | inactive | inactive
24 | CC(C)(CO)[C@@H](O)C(=O)NCCCC(=O)O | inactive | inactive | inactive | inactive | inactive | -8.61% (inactive) | inactive | inactive
25 | O=C1CC[C@@H](C(=O)N2CSC[C@H]2C(=O)O)N1 ([pGlu]-[Thz]-OH) | inactive | inactive | inactive | inactive | inactive | 0.797% (inactive) | inactive | inactive
26 | CCCOc1cc(N)ccc1C(=O)OCCN(CC)CC | inactive | inactive | inactive | inactive | inactive | 2.87% (inactive) | inactive | inactive
27 | CC(C)CCCC(C)NC(C)C (stereo not drawn) | inactive | inactive | inactive | inactive | inactive | -0.288% (inactive) | inactive | inactive
28 | O=C(O)c1cc(N=Nc2ccc(O)c(C(=O)O)c2)ccc1O | inactive | inactive | inactive | inactive | inactive | -4.04% (inactive) | inactive | inactive
29 | CCCc1nc(C(C)(C)O)c(C(=O)OCc2oc(=O)oc2C)n1Cc1ccc(-c2ccccc2-c2nn[nH]n2)cc1 | inactive | inactive | inactive | inactive | inactive | -4.8% (inactive) | inactive | inactive
30 | CC[C@H]1NC(=O)[C@@H](NC(=O)c2ncccc2O)[C@@H](C)OC(=O)[C@H](c2ccccc2)NC(=O)[C@@H]2CC(=O)CCN2C(=O)[C@H](Cc2ccccc2)N(C)C(=O)[C@@H]2CCCN2C1=O | inactive | inactive | inactive | inactive | inactive | 9.01% (inactive) | inactive | inactive
31 | O=C(COc1ccc(Cl)cc1)OCCNC12CC3CC(CC(C3)C1)C2 | inactive | inactive | inactive | inactive | inactive | -5.06% (inactive) | inactive | inactive
32 | C=C1CC[C@H](O)CC1=C/C=C1\CCC[C@]2(C)[C@@H]([C@H](C)CCCC(C)(C)O)CC[C@@H]12 | inactive | – | inactive | – | inactive | -20.1% (inactive) | inactive | inactive
33 | CC(C)Cc1ccc([C@@H](C)C(=O)NS(C)(=O)=O)cc1 | inactive | inactive | inactive | inactive | inactive | -2.09% (inactive) | inactive | inactive
34 | CC[C@H](C)CCCCC(=O)N[C@@H](CCN)C(=O)N[C@H](C(=O)N[C@@H](CCN)C(=O)N[C@H]1CCNC(=O)[C@@H]([C@H](C)O)NC(=O)[C@H](CCN)NC(=O)[C@H](CCN)NC(=O)[C@H](CC(C)C)NC(=O)[C@@H](CC(C)C)NC(=O)[C@H](CCN)NC1=O)[C@@H](C)O (X2-[Dab]T[Dab][Dab][Dab][dL]L[Dab][Dab][dT]; lactam 4-C) | inactive | inactive | inactive | inactive | inactive | -4.02% (inactive) | inactive | inactive
35 | O=C(O)CC/C=C\CC[C@@H]1[C@@H](N2CCCCC2)[C@@H](O)C[C@@H]1OCc1ccc(-c2ccccc2)cc1 | inactive | inactive | inactive | inactive | inactive | -6.46% (inactive) | inactive | inactive

Source: PubChem BioAssay (Tox21)
